The record followed here is publication PMC5540273 (PLoS ONE, 2017).
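Also: kd values determined as follow-up on hits from a single-replicate KINOMEscan panel screen.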

One experiment deals with T1, MEK5.
T1 construct: gene MAP2K5
Regarding `COc1cc2ncnc(Nc3ccc4nc(-c5ccccc5)[nH]c4c3)c2cc1OC.Cl` [GW282450], binding was characterised by a dissociation constant (Kd) of 670 nM. In turn, `Cn1cncc1-c1ccc2ncnc(Nc3ccc(OCc4ccccc4)cc3)c2c1` [GW320571] returned a Kd of 450 nM. The Kd values of the last two compounds are within 1.5-fold of each other. Take `COc1ccc(CNC(=O)NC2CCN(c3ccnc(Nc4cc(OC)c(OC)c(OC)c4)n3)C2)cc1` (stereo not shown) [GSK1379748]: the Kd was 95 nM. Take `Cl.O=C(Nc1cccc(-c2nn3ncccc3c2-c2ccnc(Nc3cccnc3)n2)c1)c1c(F)cccc1F` [GSK312879]: binding was characterised by a dissociation constant (Kd) of 230 nM. In turn, `COc1cccc(NC(=O)NC2CCN(c3ccnc(Nc4ccc(F)cc4)n3)C2)c1` (stereo not shown) [GSK1379721] displayed a Kd of 500 nM. This Kd lies about 2.2-fold higher than the previous one. Turning to `Fc1cc(Cl)ccc1Nc1ccnc2cc(-c3ccc(CN4CCCCC4)o3)ccc12` [GW560116], the affinity, expressed as Kd, was 890 nM. Regarding `Cl.NC(=O)c1cccc(Nc2nccc(Nc3ccc(Oc4cccc(Cl)c4)c(Cl)c3)n2)c1` [GW659008], the Kd amounted to 34 nM. Compound `COc1cc2nccc(Nc3ccc(NC(=O)c4ccc(C)cc4)c(O)c3)c2cc1OC.Cl` [GW440132] had a Kd of 8.7 nM. Still for that read-out and setting: the result for `COc1cc2ncn(-c3cc(OCC4CCCO4)c(C(N)=O)s3)c2cc1OC` (stereo not shown) [GSK204607] reads 81 nM. Consider `Cc1ccc(C(=O)Nc2ccc(Nc3ccnc4cc(-c5ccccn5)ccc34)cc2O)cc1.Cl` [GW440146], for which binding was put at a Kd of 4.7 nM.

Regarding `COc1ccc(Nc2nccc(-c3cccc(NC(=O)c4cc5cc(F)ccc5[nH]4)c3)n2)cc1` [GSK1229782], binding was characterised by a dissociation constant (Kd) of 200 nM. In the case of `CC(C)(C)c1ccc(C(=O)Nc2cn3cc(-c4cccnc4)ccc3n2)cc1`, binding was put at a Kd of 190 nM.

Regarding `COc1cc(Nc2nccc(N3CCC(NC(=O)Nc4cc(C)ccc4C)C3)n2)cc(OC)c1OC` (stereo not shown) [GSK1379762], the Kd came out at 53 nM. This Kd is about 3.6-fold lower than that of the compound before.

A further experiment relates to MYLK2.
For `O=C(Nc1n[nH]c2nc(-c3nccs3)c(Br)cc12)C1CCCC1` [SB-742609], the Kd stood at 130 nM.

In turn, `O=C(Nc1n[nH]c2nc(-c3nccs3)c(Br)cc12)C1CC1` [SB-742251] showed a Kd of 160 nM. The Kd values of the last two compounds are within 1.5-fold of each other. Turning to `O=C(Nc1n[nH]c2cc(-c3cccc(F)c3F)ccc12)C1CC1` [SB-733894], binding was characterised by a dissociation constant (Kd) of 92 nM.

A word on the Kd: it is the equilibrium constant for the complex coming apart. A higher Kd goes with lower affinity.
